Compound activity deposited in PubChem BioAssay by University of Pittsburgh Molecular Library Screening Center.
RT RNaseH block: blocks HIV-1 RNase H cleavage of RNA/DNA duplex | inhibition, % at 10 µM | 65,000 tested, 1.9% active | P04585 | RT-RNase H RNA/DNA duplex cleavage, fluorescence; in the data active = inhibition above about 50%
Starred values were filed as active, the others as inactive. Only a selection was taken, and hits are over-represented in it overall.

SMILES | RT RNaseH block
CN1CC(=O)N/C1=N\C(=O)Nc1ccc2c(c1)N(C)C(=O)CS2 | -2.9
COc1ccc(Cl)cc1NC(=O)c1nc2nc(C)cc(C(F)F)n2n1 | 27.9
CCOc1ccccc1NC(=O)N1CCCC1C(=O)Nc1ccc(-n2cnnn2)c(C)c1 (centres undefined) | -6.6
Cc1ccc(CSc2nc3c(c(=O)[nH]2)CCC3)cc1 | -26.2
NS(=O)(=O)c1ccc(N=Cc2c(O)n(C3CCCCC3)c(=O)n(C3CCCCC3)c2=O)cc1 | 51.9*
Cc1cc(/C=N/n2cnnc2)c(C)n1-c1ccc(Cl)cc1Cl | -37.1
CCCSc1nnc2nc(C)cc(C)n12 | -10.8
COc1ccc(Cl)cc1NC(=O)N(C)Cc1c(C)nn(C)c1C | -8.8
COc1ccc(-c2ccc(-c3noc(C(C)C)n3)c(OC)n2)cc1 | -0.3
CCOC(=O)c1cc2sc(C)cc2n1C(C)C(=O)OCC (centres undefined) | -32.4
C=CCNC(=O)c1sc(=S)n(-c2ccc(C(=O)OCC)cc2)c1N | 75.8*
CN1CCN(C2=C(Cl)C(=O)N(CCc3ccccc3)C2=O)CC1 | 1.4
COc1ccc(C(=O)CSc2nn3c(=O)c(C(C)(C)C)nnc3s2)cc1 | -5.1
Cc1cccc(S(=O)(=O)c2c(N)n(Cc3ccco3)c3nc4ccccc4nc23)c1 | 2.8
CCOC(=O)c1sc(=S)n(Cc2ccccc2)c1N | 2.4
C=CCn1c(-c2ccoc2)n[nH]c1=S | -18.1
COc1ccc(-n2nnnc2S(=O)(=O)CC(=O)N2CCCCC2)cc1 | 29.3
CC(C)C(=O)N1CCC(CN=Cc2c(O)n(C3CCCCC3)c(=O)n(C3CCCCC3)c2=O)CC1 | -1.5
COC(=O)c1c(NC(=O)c2ccco2)sc(C(=O)Nc2ccc(F)cc2)c1C | 55.8*
C=CCSC1=C(C#N)C(c2ccc(OCC)cc2)CC(=O)N1 (centres undefined) | -14.5
COC(=O)c1ccc(CSc2ncnc3c2sc2nc(N4CCOCC4)c4c(c23)CCCC4)o1 | 82.9*
Cc1cccc(Nc2ncc3c(n2)CC(C)CC3=O)c1 (centres undefined) | -12.8
CCC(=O)Nc1sccc1C(=O)OC | -10.9
COc1ccc(OC)c(N=c2oc3c(OC)cccc3cc2C(=O)NCc2ccco2)c1 | 88.1*
Cc1cc(NC(=O)COc2cccc(C)c2C)no1 | -5.0
SMILES | RT RNaseH block
CCCN1CCN(C(=O)c2cccc3c2C(=O)N(CCOC)C3)CC1 | -6.3
COc1cccc(NC(=O)CCN2CCN(C)CC2)c1 | -6.4
COc1ccc(C)cc1NC(=O)CN1CCN(S(=O)(=O)c2ccc(Br)cc2)CC1 | 1.2
O=C(NCc1ccccn1)c1c(O)c2cccc3c2n(c1=O)CC3 | 4.4
Cc1nnc(NC(=O)Oc2ccccc2)s1 | -0.6
CCOc1ccccc1NC(=O)C1=C(C)NC(=O)NC1c1cccc(OC)c1OC (centres undefined) | 9.1
CCc1nnc(NC(=O)c2c(O)c3cccc4c3n(c2=O)CC4)s1 | -5.6
CCOC(=O)N1CCN(c2nc3ccccc3nc2C(C#N)S(=O)(=O)c2ccc(C)cc2)CC1 (centres undefined) | 16.6
COc1ccc(-n2c(N)c(C(=O)NCC3CCCO3)sc2=S)cc1 (centres undefined) | 6.7
COc1ccc(Cl)cc1N1CC(c2nc3ccccc3[nH]2)CC1=O (centres undefined) | -5.7
O=C(NCCN1CCCC1)c1ccc2c(=O)n(CCc3ccccc3)c(=O)[nH]c2c1 | 10.6
CCc1nnc(NCC(=O)N2CCc3ccccc32)s1 | 55.1*
CNC(=O)c1c(C)nc(SCC(=O)NCc2ccc(OC)cc2)c(C#N)c1-c1ccco1 | -0.9
CC(Nc1n[nH]c(=S)[nH]c1=O)C(=O)OCc1ccccc1 (centres undefined) | 53.0*
CCNC(=O)[C@@H]1CCCN1C(=O)[C@H](CCCN=C(N)N)NC(=O)[C@H](CC(C)C)NC(=O)[C@@H](CC(C)C)NC(=O)[C@H](Cc1ccc(O)cc1)NC(=O)[C@H](CO)NC(=O)[C@H](Cc1c[nH]c2ccccc12)NC(=O)[C@H](Cc1cnc[nH]1)NC(=O)[C@@H]1CCC(=O)N1 | 19.9
O=C(CSc1nnc(-c2ccccc2Br)o1)N1CCN(C(=O)c2ccco2)CC1 | 1.7
COCc1nnc(NS(=O)(=O)c2ccc(Br)cc2)s1 | 1.6
O=C1C=C(NCc2ccco2)C2(CCCCC2)O1 | -5.4
CC(=O)NC(=O)Nc1sc(=S)n(C)c1C | 17.2
Cn1c(N)c(C#N)c2c(c1=S)CSC(C)(C)C2 | 18.5
CC(C)Cn1c(=O)c2c(c3ccccc31)OC(C)C(=O)N2 (centres undefined) | -33.6
CCC1CCc2c(sc(NC(=O)c3ccoc3C)c2C(N)=O)C1 (centres undefined) | 53.0*
O=C1N=C(N2CCOCC2)S/C1=C1\C(=O)N(Cc2ccccc2)c2ccc(Br)cc21 | 11.9
COc1ccc(C2=NCC(CSc3nnc(-c4ccc5c(c4)OCO5)o3)S2)cc1 (centres undefined) | -22.6
O=S(=O)(NCCC1=CCCCC1)c1cccc(S(=O)(=O)N2CCOCC2)c1 | -21.6
SMILES | RT RNaseH block
COc1cc2nc(CN3CCN(c4ncc(C(F)(F)F)cc4Cl)CC3)[nH]c(=O)c2cc1OC | -0.4
COc1ccccc1CNc1nc2nc(C)cc(=O)n2[nH]1 | -16.7
CC1(C)Cc2c(C#N)c(N)sc(=S)c2CS1 | 62.3*
CC(C)c1ccccc1OCCCCCNCCO | -8.1
Oc1ccccc1C(=S)N1CCCCC1 | 53.3*
CCOC(=O)c1ccc(NC(=O)CC2Sc3ncnn3C2=O)cc1 (centres undefined) | 59.9*
Cc1ccnc(NC(=O)COC(=O)C2COc3ccccc3O2)n1 (centres undefined) | 6.0
Cc1cccc2cc(CN(Cc3nnnn3Cc3ccco3)C3CCCC3)c3nnnn3c12 | -4.6
COc1ccc(-c2noc(CCC(=O)NCc3cccnc3)n2)cc1OC | 3.4
C=CCn1c(SCC(=O)NCc2ccco2)nnc1-c1ccc2ccccc2n1 | -15.0
Cc1ccc2cc(C#N)c(NCCNC(=O)C3CC3)nc2c1C | -30.5
CCCC(=O)c1c(NC(C)C)cc(C)oc1=O | -23.0
CCOC(=O)N1CCN(C(=O)CSc2cc(C)nc3c(-c4ccccc4OC)c(C)nn23)CC1 | -1.4
Cc1cnc(C(=O)Nc2ccc3c(c2)CCC3)cn1 | 0.4
CCOC(=O)N1CCN(C(=O)CN(c2ccc(OCc3ccccc3)cc2)S(C)(=O)=O)CC1 | 2.6
Cn1cccc1-c1nc2ccc(NC(=O)c3ccccc3)cc2[nH]1 | -0.7
CS(=O)(=O)N(Cc1nnc(-c2cccs2)o1)c1ccc(Cl)cc1F | -21.7
CCCn1nnnc1SCC(=O)N(C(C)C)C(C)C | 64.5*
COc1ccc(N=c2oc3c(OC)cccc3cc2C(=O)NCc2ccco2)cc1OC | -3.6
CCCOc1ccc(N2C(=O)CC(N(O)c3ccccc3)C2=O)cc1 (centres undefined) | -11.2
CCc1nnc(NC(=O)C(C)N2C(=O)C3C4C=CC(C4)C3C2=O)s1 (centres undefined) | -34.2
O=C(CSc1nnc(CNc2ccc(F)cc2)o1)N1CCN(C(=O)c2ccco2)CC1 | -11.8
CC(C)c1ccc(C2CC(=O)N3CN(Cc4ccco4)CSC3=C2C#N)cc1 (centres undefined) | 59.5*
COc1cc(C2CC(=O)N3CN(Cc4ccco4)CSC3=C2C#N)ccc1OCc1ccccc1 (centres undefined) | 10.7
Cc1nnc(Sc2nc(Sc3nnc(C)s3)nc(N3CCN(C)CC3)n2)s1 | -8.0
CC(C)C(OC(=O)c1ccco1)C(=O)NCc1cccs1 (centres undefined) | -6.8
COc1ccc(Cl)cc1-n1c(N)c(C(N)=O)sc1=S | 74.8*
CC(=O)c1cnc(Nc2nc(C)c3cccc(C)c3n2)nc1C | -4.9
C=CCn1c(NCc2ccc(N(C)C)cc2)nc2ccccc21 | 2.8
